Reference: the supplement of paper PMC12350171

test system: Haemophilus parainfluenzae; test: growth AUC normalised to DMSO control (fraction of control); higher = less growth inhibition, active = hit call of the paper; conditions: 20 µM;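 active = AUC significantly below DMSO controls by Student t-fit with adjusted P under 0.01; inactive = not significantly reduced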
Summary of the method: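 Hemin and NAD were added to the medium for Haemophilus parainfluenzae. All pathogens, after two anaerobic passages, were inoculated at a starting OD578 of 0.01 into pre-reduced mGAM plates with 20 μM compound and 1% DMSO under breathable seals, and OD578 was read hourly for 24 h in three biological replicates. AUC of each growth curve was obtained with the trapezoidal rule up to the exponential-to-stationary transition and normalised to DMSO controls from the same plate.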

Compound | growth AUC normalised to DMSO control
CCCCC[C@H](O)/C=C/[C@H]1[C@H](O)CC(=O)[C@@H]1CCCCCCC(=O)O [Alprostadil] | 0.903 (inactive)
CC(C)(C(=O)c1cccnc1)c1cccnc1 [Metyrapone] | 0.991 (inactive)
CCC(=O)OCC(=O)[C@@]1(OC(=O)CC)[C@@H](C)C[C@H]2[C@@H]3CCC4=CC(=O)C=C[C@]4(C)[C@@]3(Cl)[C@@H](O)C[C@@]21C [Beclomethasone dipropionate] | 0.969 (inactive)
CC(=O)NS(=O)(=O)c1ccc(N)cc1 [Sulfacetamide sodic hydrate] | 1.03 (inactive)
O=C1C(CC[S+]([O-])c2ccccc2)C(=O)N(c2ccccc2)N1c1ccccc1 (stereo unspecified) [Sulfinpyrazone] | 1.02 (inactive)
Clc1ccc(C(c2ccccc2Cl)C(Cl)Cl)cc1 (stereo unspecified) [Mitotane] | 1.01 (inactive)
